Cruzain Triton: qHTS Assay for Promiscuous and Specific Inhibitors of Cruzain (with detergent); Cruzipain (Trypanosoma cruzi), P25779; purified cruzain, Z-FR-AMC fluorescence, 0.01% Triton; Potency, µM, for inactives: max response, negative = inhibition, actives largely listed as inhibitors; 200,000 compounds, 0.43% hits; AID 1478, 2009;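 note: plate controls were neutral wells for no effect and buffer without enzyme for full effect; nearly all actives have a fitted effect of over 40% in size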
Target sequence (P25779 123-467 limits assumed): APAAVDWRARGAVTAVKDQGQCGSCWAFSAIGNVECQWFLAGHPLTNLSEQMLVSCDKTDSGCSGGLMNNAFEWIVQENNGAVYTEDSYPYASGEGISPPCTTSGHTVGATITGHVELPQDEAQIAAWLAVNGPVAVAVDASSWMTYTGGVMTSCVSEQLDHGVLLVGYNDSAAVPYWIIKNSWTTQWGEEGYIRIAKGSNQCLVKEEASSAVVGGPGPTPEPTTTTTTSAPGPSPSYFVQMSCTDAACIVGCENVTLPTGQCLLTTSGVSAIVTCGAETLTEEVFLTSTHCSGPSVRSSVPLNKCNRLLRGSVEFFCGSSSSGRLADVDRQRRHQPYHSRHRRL
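Purified cruzain (1.5 nM final) was preincubated with compounds for 15 min at room temperature in 100 mM sodium acetate pH 5.5, 5 mM DTT, 0.01% Triton X-100. Reaction started with 2 uM Z-FR-AMC; AMC fluorescence change over 60 s gave activity.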
Cruzain inh noDet: qHTS Assay for Promiscuous and Specific Inhibitors of Cruzain (without detergent); Cruzipain (Trypanosoma cruzi), P25779; purified cruzain, Z-FR-AMC fluorescence, no detergent; Potency, µM, for the others: max response, negative = inhibition, usual class: inhibitors; 200,000 compounds, 2.3% hits; AID 1476, 2009;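 note: plate controls were enzyme without inhibitor for no effect and buffer without enzyme for full effect; nearly all actives have a fitted effect of over 40% in size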
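Detergent-free condition (0.00005% Triton X-100) in acetate buffer pH 5.5 with DTT. 1.5 nM enzyme and compound were pre-mixed 15 min, then 2 uM Z-FR-AMC substrate added; reaction progress from fluorescence change between first and third reads (60 s).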
An asterisk follows results filed as active; ? = inconclusive. A selection: hits, their analogues and other compounds. The true share with any hit is near 2.5%. Calls come from the whole dose curve; as a rule, active = well fitted curve in the direction sought with a large enough effect; inconclusive = small, poorly fitted or top-dose-only effect, or another doubt; inactive = no such curve, though single readings can be large; an effect the other way counts as inactive or inconclusive. Potency is the fitted concentration of half-maximal effect.

SMILES	Cruzain Triton	Cruzain inh noDet
COC(=O)NC(=S)Nc1ccc(Oc2ccc(Cl)cc2)c(Cl)c1	-7%	-7%
O=C(NCCc1cccs1)C12CN(Cc3ccccc3)CC1C(c1cccc([N+](=O)[O-])c1)=NO2 (stereo not drawn)	3%	13µM*
COc1cc2c(cc1OC)-c1cc(N3CCCCCC3)nc(=O)n1CC2	-15%	13µM*
Cc1ccc(-c2cc(C(=O)Nc3cc(C)ccc3C)[nH]n2)c(O)c1	-1%	13µM*
Cc1nc(N2CCCC2)ncc1C(=O)Nc1ccccc1	-3%	-4%
Cc1ccc(-c2nc3c4ccccc4n(CC(=O)N4CCN(c5ccc(F)cc5)CC4)c(=O)n3n2)cc1	1%	4%
COc1cc(NC(=O)C2CCN(S(=O)(=O)c3c(C)noc3/C=C/c3cccs3)CC2)cc(OC)c1	-2%	16µM*
CSc1ccc(CCNC(=O)CN2C(=O)COc3ccc(S(=O)(=O)N4CCCCCC4)cc32)cc1	1%	-8%
Cc1cccc(N=C2NN=C(c3ccc4c(c3)OCCO4)CS2)c1	-7%	16µM*
CC1CCC(C(C)C)C(=O)C1 (stereo not drawn)	4%	-3%
COc1ccc2[nH]cc(CCN=C(NC(=O)c3cccc(Cl)c3)Nc3nc(C)cc(C)n3)c2c1	-1%	-29%
Cc1ccc(OCC(=O)Nc2nnc(S(=O)(=O)N3CCc4ccccc43)s2)cc1	-1%	5%
Oc1ccccc1Nc1nc2ccccc2n2nnnc12	-4%	?
COc1ccc(Br)cc1/C=N/NC(=O)CNC(=O)/C=C/c1ccccc1	-4%	?
Cc1c(Cl)cccc1-c1ccc(CNc2ccc3[nH]c(=O)[nH]c3c2)o1	-6%	?
O=S(=O)(Nc1nc2ccccc2nc1Nc1ccc2c(c1)OCO2)c1ccccc1	-3%	?
CCc1ccc(NC(=O)Cn2nnc(-c3ccccc3N)n2)cc1	-7%	-7%
O=C1N=C(N2CCOCC2)S/C1=C\c1ccc(-c2ccccc2Cl)o1	-27%	32µM*
COc1cccc(-n2c(C)nc3c(cnn3-c3ccc(C)c(C)c3)c2=O)c1	-9%	10%
O=c1oc2c(CN3CCOCC3)c(O)ccc2c2c1CCCC2	28µM*	?
CCOc1ccc(-c2nnc(SCC(=O)Nc3cccc(Cl)c3C)o2)cc1	-6%	?
COC(=O)N1CCC2(CC1)CN(C(=O)Nc1cccc(F)c1)C2	3%	11%
CCOc1cc(/C=N/NC(N)=S)cc(Br)c1OCc1ccccc1C	3.2µM*	1µM*
CC1=CC(=O)NS(=O)(=O)O1	3%	2%
CN(C)c1ccc(/C=C2\SC(=O)N(CC(O)Cn3c4ccccc4c4ccccc43)C2=O)cc1 (stereo not drawn)	-4%	5µM*
SMILES	Cruzain Triton	Cruzain inh noDet
CCCC(=O)Nc1ccc(Nc2ccccc2)cc1	-4%	13%
Cc1ccc(S(=O)(=O)c2nc(S(=O)(=O)c3ccc(C)cc3)c(NCc3ccco3)s2)cc1	0%	32µM*
CCOC(=O)C1CCC(CN(Cc2cccc(Br)c2)S(=O)(=O)c2ccc(C)cc2)CC1 (stereo not drawn)	3%	1%
CC(=O)N1CCc2cc(S(=O)(=O)NC(Cc3ccccc3)C(=O)NCc3ccccc3Cl)ccc21 (stereo not drawn)	-7%	-10%
COc1cccc(NC(=O)/C(C#N)=C\c2cn(Cc3ccc(C)cc3)c3ccccc23)c1	-2%	7.9µM*
CCOC(=O)c1c(-c2ccc(C)o2)csc1NC(=S)NC(=O)c1cccs1	-1%	25µM*
COC(=O)c1scc(-c2ccc(C)cc2)c1S(=O)(=O)Nc1cccc(C(F)(F)F)c1	-18%	-4%
COCCCNC(=O)c1ccc(-n2c(-c3ccccc3)cc3c2CCC(C)C3)cc1 (stereo not drawn)	-2%	3%
CC(C)Cn1c(-c2ccco2)csc1=Nc1cccnc1	16µM*	13µM*
Cc1oc2ncn(CC(C)C)c(=O)c2c1C(=O)NCc1cccc(Cl)c1	-5%	8%
Cc1cccc(CSc2nc(N)c(C#N)c(-c3cccs3)c2C#N)c1	-5%	25µM*
CSc1ccc(CCNC(=O)Cn2nc(C)n3c(cc4sccc43)c2=O)cc1	0%	1%
Cc1c(C(=O)Nc2ccc(-n3c(C)nc4ccccc4c3=O)cc2)cccc1[N+](=O)[O-]	0%	-3%

Assay outcomes from PubChem BioAssay.
